{"source": "paper PMC4336329", "about": "(PLoS ONE, 2015)", "note": "In all, about 310,000 compounds went through this assay and about 14,000 (4.5%) showed an effect of 50% or more. The effect is printed as a negative number. Many of the other results were omitted from the sample, so strong results are more common in it than they were.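 Also: peak tail current of the secondary pulse compared with the same well before compound.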", "data": [{"molecular_target": "human ether-à-go-go-related gene (hERG) potassium channel (human, UniProt Q12809)", "sequence (Q12809 whole entry, looked up)": "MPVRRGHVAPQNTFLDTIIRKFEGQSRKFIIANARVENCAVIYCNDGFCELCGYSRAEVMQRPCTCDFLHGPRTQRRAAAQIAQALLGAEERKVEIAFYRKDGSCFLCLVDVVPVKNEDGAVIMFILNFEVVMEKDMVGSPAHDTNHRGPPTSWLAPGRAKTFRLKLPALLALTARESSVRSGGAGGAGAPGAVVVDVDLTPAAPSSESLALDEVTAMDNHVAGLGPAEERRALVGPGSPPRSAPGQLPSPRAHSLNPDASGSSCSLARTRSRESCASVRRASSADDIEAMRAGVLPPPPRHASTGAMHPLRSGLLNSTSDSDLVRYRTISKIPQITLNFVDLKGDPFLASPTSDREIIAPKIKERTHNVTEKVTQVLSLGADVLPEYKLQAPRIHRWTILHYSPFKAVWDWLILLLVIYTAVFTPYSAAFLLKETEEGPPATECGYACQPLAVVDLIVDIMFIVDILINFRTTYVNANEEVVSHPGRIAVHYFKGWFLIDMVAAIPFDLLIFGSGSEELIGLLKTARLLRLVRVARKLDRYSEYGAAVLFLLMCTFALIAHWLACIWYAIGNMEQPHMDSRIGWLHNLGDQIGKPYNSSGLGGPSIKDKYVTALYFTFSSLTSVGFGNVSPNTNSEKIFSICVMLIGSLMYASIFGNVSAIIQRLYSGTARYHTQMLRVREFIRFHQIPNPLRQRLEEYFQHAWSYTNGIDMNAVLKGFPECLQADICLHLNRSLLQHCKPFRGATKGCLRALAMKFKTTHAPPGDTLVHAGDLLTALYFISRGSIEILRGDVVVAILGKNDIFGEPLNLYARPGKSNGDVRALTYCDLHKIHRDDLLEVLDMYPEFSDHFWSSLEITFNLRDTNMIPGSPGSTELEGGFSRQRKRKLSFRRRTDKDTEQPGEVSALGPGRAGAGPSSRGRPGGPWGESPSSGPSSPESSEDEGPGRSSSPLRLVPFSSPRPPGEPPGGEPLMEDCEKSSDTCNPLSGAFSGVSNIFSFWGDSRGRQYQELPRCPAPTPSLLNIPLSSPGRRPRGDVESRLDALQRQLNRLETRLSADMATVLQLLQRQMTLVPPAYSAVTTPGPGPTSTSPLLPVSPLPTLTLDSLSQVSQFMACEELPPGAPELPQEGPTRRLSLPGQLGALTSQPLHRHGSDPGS", "assay": "primary screen, population patch clamp on CHO cells stably expressing hERG; higher = less effect of the substance", "units": {"hERG current change (%, negative = inhibition) at 10uM": "%"}, "values": [{"smiles": "Cc1c(OCC(=O)NCCCN2CCOCC2)ccc2c1oc(=O)c1ccccc12", "hERG current change (%, negative = inhibition) at 10uM": -46.6}, {"smiles": "O=C1C=C(Nc2ccc(O)cc2)C(=O)c2ccccc21", "hERG current change (%, negative = inhibition) at 10uM": 4.35}, {"smiles": "CN(CCOc1ccccc1)C(=O)C1CCN(C(=O)c2ccc(F)cc2)CC1", "hERG current change (%, negative = inhibition) at 10uM": -19.9}, {"smiles": "Br.CC(C)(C)c1ccc(C2=CSC3=NCCN23)cc1", "hERG current change (%, negative = inhibition) at 10uM": -55.8}, {"smiles": "CCCCNC(=O)c1ccc(CS(=O)(=O)c2ccc(C)cc2)o1", "hERG current change (%, negative = inhibition) at 10uM": 15.1}, {"smiles": "O=C(CN1C2CCCC1CC(NC(=O)c1ccccc1)C2)Nc1ccccc1C(F)(F)F", "note": "(stereo not drawn)", "hERG current change (%, negative = inhibition) at 10uM": 6.14}, {"smiles": "Cc1ccc(NS(=O)(=O)c2ccc3c(c2)c(=O)n(C)c(=O)n3C)cc1F", "hERG current change (%, negative = inhibition) at 10uM": -15.5}, {"smiles": "Cc1cccnc1NC(=O)c1ccc(Cl)c(S(=O)(=O)N2CCCCC2)c1", "hERG current change (%, negative = inhibition) at 10uM": -21.7}, {"smiles": "Cc1csc(SCC(=O)Nc2cccc(S(=O)(=O)N3CCOCC3)c2)n1", "hERG current change (%, negative = inhibition) at 10uM": -6.13}, {"smiles": "OC(CNC1CCCCC1)C(F)(F)F", "note": "(stereo not drawn)", "hERG current change (%, negative = inhibition) at 10uM": -2.73}, {"smiles": "CCN1CCN(c2nnc(-c3ccc(C)cc3)c3ccccc23)CC1", "hERG current change (%, negative = inhibition) at 10uM": -66.5}, {"smiles": "Cl.O=C(c1coc2ccc(O)c(CN3CCOCC3)c12)C1CC1", "hERG current change (%, negative = inhibition) at 10uM": 12.3}, {"smiles": "C=C(C)C(=O)Nc1ccc2c(c1)OCCOCCOCCO2", "hERG current change (%, negative = inhibition) at 10uM": -26.4}, {"smiles": "O=C(Nc1cc(Cl)ccc1N1CCCC1)C1=NN(c2ccccc2)C(=O)CC1", "hERG current change (%, negative = inhibition) at 10uM": -16.9}, {"smiles": "Cc1ccc(CNCC(O)(c2ccc(F)cc2)c2ccc(F)cc2)cc1", "hERG current change (%, negative = inhibition) at 10uM": -56.4}, {"smiles": "NC(=O)c1cc2cc(Br)ccc2oc1=NCc1ccccc1", "hERG current change (%, negative = inhibition) at 10uM": 10.4}, {"smiles": "O=C(Nc1cccc(F)c1)c1cc(-c2ccco2)nc2ccccc12", "hERG current change (%, negative = inhibition) at 10uM": 9.26}, {"smiles": "CCOC(=O)N1CCC(NC(=O)C2CCCN(C(=O)N3CCOc4ccccc43)C2)CC1", "note": "(stereo not drawn)", "hERG current change (%, negative = inhibition) at 10uM": 3.21}, {"smiles": "CC(Sc1nnc(C2CC2)n1C1CC1)C(=O)Nc1ccccc1C#N", "note": "(stereo not drawn)", "hERG current change (%, negative = inhibition) at 10uM": -10}, {"smiles": "NCCCC[C@H]1CN=C(N)N1CCCCC1CCCCC1", "hERG current change (%, negative = inhibition) at 10uM": -3.84}, {"smiles": "O=C(NCc1ccc(-c2nc3ccccc3s2)cc1)c1cc2ccccc2o1", "hERG current change (%, negative = inhibition) at 10uM": -1.71}, {"smiles": "Cc1ccc(OCc2nc(-c3ccccn3)n[nH]2)cc1", "hERG current change (%, negative = inhibition) at 10uM": -15.7}, {"smiles": "Cc1cc(OC(C)C(=O)Nc2cccnc2)ccc1Cl", "note": "(stereo not drawn)", "hERG current change (%, negative = inhibition) at 10uM": 2.05}, {"smiles": "CCCCCOc1ccc(Cn2ccnc2)cc1[N+](=O)[O-].Cl", "hERG current change (%, negative = inhibition) at 10uM": -45.4}, {"smiles": "COc1ccc(-c2cc(C)no2)cc1S(=O)(=O)N(C)c1cccc(C)c1", "hERG current change (%, negative = inhibition) at 10uM": -82.5}, {"smiles": "O=C(Cn1c(=O)c(=O)n(Cc2ccccc2)c2ccc(Cl)cc21)Nc1ccc(F)cc1F", "hERG current change (%, negative = inhibition) at 10uM": 21.3}, {"smiles": "CC(C)c1ccc(NC(=O)CNC(=O)Cn2cnc3ccccc3c2=O)cc1", "hERG current change (%, negative = inhibition) at 10uM": 3.21}, {"smiles": "CCCN=C1CC(C)(C)CC(=O)/C1=C(/O)CCCN1C(=O)c2ccccc2C1=O", "hERG current change (%, negative = inhibition) at 10uM": -11.4}, {"smiles": "CC1CCCC(N2CCN(C(=O)c3ccc([N+](=O)[O-])cc3)CC2)C1.O=C(O)C(=O)O", "note": "(stereo not drawn)", "hERG current change (%, negative = inhibition) at 10uM": -71.9}, {"smiles": "O=C1CC(NS(=O)(=O)c2ccc([N+](=O)[O-])cc2)CN1c1ccc(Cl)cc1", "note": "(stereo not drawn)", "hERG current change (%, negative = inhibition) at 10uM": -66.6}, {"smiles": "Cc1cc(C)c(C#N)c(SCC(=O)CC(=O)OC(C)C)n1", "hERG current change (%, negative = inhibition) at 10uM": 1.82}, {"smiles": "COc1ccc(NC(=O)CSc2nnc(-c3ccccc3)n2N)cc1", "hERG current change (%, negative = inhibition) at 10uM": -4.04}, {"smiles": "CC(=O)Nc1ccc(Nc2nc(-c3c(C)nc4ccccn34)cs2)cc1", "hERG current change (%, negative = inhibition) at 10uM": 18.4}, {"smiles": "CCN(CC)c1ccc(Nc2nc(N3CCOCC3)c3ccccc3n2)cc1", "hERG current change (%, negative = inhibition) at 10uM": -71.8}, {"smiles": "Cc1cc2nc(-c3ccc(=O)[nH]c3)n(Cc3ccccc3)c2cc1C", "hERG current change (%, negative = inhibition) at 10uM": -35.2}, {"smiles": "CCC(C)(C)c1ccc(OCCCC[n+]2cccc(C)c2C)c(C(C)(C)CC)c1.[Br-]", "hERG current change (%, negative = inhibition) at 10uM": -75.8}, {"smiles": "O=C(CC(c1ccccc1)c1cc(Br)ccc1O)NCCN1CCOCC1", "note": "(stereo not drawn)", "hERG current change (%, negative = inhibition) at 10uM": -34.7}, {"smiles": "COCCCNC(=O)CCc1nc(-c2ccccc2)no1", "hERG current change (%, negative = inhibition) at 10uM": 9.36}, {"smiles": "Brc1ccccc1CNCCc1ccc2c(c1)OCO2", "hERG current change (%, negative = inhibition) at 10uM": 0.404}, {"smiles": "CC/C(=N\\N=C1\\SC(C)C(=O)N1Cc1ccco1)c1ccccc1", "note": "(stereo not drawn)", "hERG current change (%, negative = inhibition) at 10uM": 4.18}, {"smiles": "c1ccc(CSc2nnnn2-c2ccccc2)cc1", "hERG current change (%, negative = inhibition) at 10uM": -3.94}, {"smiles": "Cc1ccc2cc(C)c3nnc(SCC(=O)c4cccs4)n3c2c1C", "hERG current change (%, negative = inhibition) at 10uM": -23.1}, {"smiles": "O=C(Nc1ccccc1)c1cc(S(=O)(=O)N2CCCCC2)ccc1N1CCOCC1", "hERG current change (%, negative = inhibition) at 10uM": 1.08}, {"smiles": "CCOC(=O)c1c(CSc2ccccc2)n(C)c2cc(Br)c(OC)c(O)c12", "hERG current change (%, negative = inhibition) at 10uM": 16.2}, {"smiles": "CC(=O)c1cc(CN2CCC(n3nccc3NC(=O)c3ccccc3Cl)CC2)cs1", "hERG current change (%, negative = inhibition) at 10uM": -56.5}, {"smiles": "Cc1ccccc1NCN1C(=O)C2C3C=CC(C3)C2C1=O", "note": "(stereo not drawn)", "hERG current change (%, negative = inhibition) at 10uM": 6.34}, {"smiles": "c1ccc2c(c1)[nH]c1c(NCC3CCCO3)ncnc12", "note": "(stereo not drawn)", "hERG current change (%, negative = inhibition) at 10uM": 11}, {"smiles": "CCOc1ccccc1/C=C/c1onc(C)c1S(=O)(=O)N1CCC(C(=O)N(CC)CC)CC1", "hERG current change (%, negative = inhibition) at 10uM": -3.33}]}]}
